# From the supplement of paper PMC6089552
# The whole screen tested about 3,200 compounds, of which about 300 (9.4%) showed activity. What follows is part of a selection rich in actives, with near analogues and random picks from the rest. A number with no mark means an inactive call.
# Test system: A673/TR/shEF
# Experiment: cell viability (LOESS-normalised, relative to median of negative controls) (log2 ratio); higher = more viable cells (less compound effect), active = hit call of the paper (over 3 MAD below the median)
# Details: treatment time: 72 h
# In short: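 Viability of A673/TR/shEF Ewing sarcoma cells was determined by CellTiter-Glo luminescence. The cells, at 1,500 per well in 384-well plates, were grown with or without doxycycline from 24 h before compound addition to switch on EWS-FLI1 shRNA knockdown, then exposed for three days to library compounds at two or more concentrations or to DMSO controls. Signals were LOESS-corrected plate by plate, normalised to the negative-control median and log2-transformed.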
# [1] = 0.25 µM, library screen: screen1, EWS-FLI1 expression: high (no doxycycline)
# [2] = 0.25 µM, library screen: screen1, EWS-FLI1 expression: low (doxycycline-induced shRNA knockdown)
# [3] = 2.5 µM, library screen: screen1, EWS-FLI1 expression: high (no doxycycline)
# [4] = 2.5 µM, library screen: screen1, EWS-FLI1 expression: low (doxycycline-induced shRNA knockdown)
# [5] = 0.103 µM, library screen: screen3, EWS-FLI1 expression: high (no doxycycline)
# [6] = 0.103 µM, library screen: screen3, EWS-FLI1 expression: low (doxycycline-induced shRNA knockdown)
# [7] = 0.25 µM, library screen: screen2, EWS-FLI1 expression: high (no doxycycline)
# [8] = 0.25 µM, library screen: screen2, EWS-FLI1 expression: low (doxycycline-induced shRNA knockdown)
# [9] = 0.308 µM, library screen: screen3, EWS-FLI1 expression: high (no doxycycline)
# [10] = 0.308 µM, library screen: screen3, EWS-FLI1 expression: low (doxycycline-induced shRNA knockdown)
# [11] = 0.926 µM, library screen: screen3, EWS-FLI1 expression: high (no doxycycline)
# [12] = 0.926 µM, library screen: screen3, EWS-FLI1 expression: low (doxycycline-induced shRNA knockdown)
# [13] = 2.5 µM, library screen: screen2, EWS-FLI1 expression: high (no doxycycline)
# [14] = 2.5 µM, library screen: screen2, EWS-FLI1 expression: low (doxycycline-induced shRNA knockdown)
# [15] = 2.8 µM, library screen: screen3, EWS-FLI1 expression: high (no doxycycline)
# [16] = 2.8 µM, library screen: screen3, EWS-FLI1 expression: low (doxycycline-induced shRNA knockdown)
# [17] = 8.3 µM, library screen: screen3, EWS-FLI1 expression: high (no doxycycline)
# [18] = 8.3 µM, library screen: screen3, EWS-FLI1 expression: low (doxycycline-induced shRNA knockdown)
# [19] = 25 µM, library screen: screen3, EWS-FLI1 expression: high (no doxycycline)
# [20] = 25 µM, library screen: screen3, EWS-FLI1 expression: low (doxycycline-induced shRNA knockdown)
smiles,measurement,setting,value
CC(=O)O[C@@H]1C=C[C@@]2(C)C(C[C@@H](OC(C)=O)[C@@]3(C)C4=CC(=O)O[C@@H](c5ccoc5)[C@]4(C)CCC23)C1(C)C (some centres not stated),cell viability (log2),[1],0.0555
same,cell viability (log2),[2],0.12
same,cell viability (log2),[3],0.1
same,cell viability (log2),[4],0.125
CC(=O)O[C@@H]1CC[C@@]2(C)C(=CC=C3[C@@H]4CC[C@H]([C@H](C)/C=C/[C@H](C)C(C)C)[C@@]4(C)CC[C@@H]32)C1,cell viability (log2),[1],0.0486
same,cell viability (log2),[2],0.129
same,cell viability (log2),[3],0.176
same,cell viability (log2),[4],0.156
[Cl][Pt+2][Cl].[NH2-].[NH2-],cell viability (log2),"0.025 µM, library screen: screen2, EWS-FLI1 expression: high (no doxycycline)",0.0701
same,cell viability (log2),"0.025 µM, library screen: screen2, EWS-FLI1 expression: low (doxycycline-induced shRNA knockdown)",0.092
same,cell viability (log2),[5],0.0436
same,cell viability (log2),[6],0.101
same,cell viability (log2),[1],0.0699
same,cell viability (log2),[2],0.0806
same,cell viability (log2),[7],0.126
same,cell viability (log2),[8],0.0568
same,cell viability (log2),[9],0.119
same,cell viability (log2),[10],0.0647
same,cell viability (log2),[11],0.132
same,cell viability (log2),[12],0.00232
same,cell viability (log2),[3],0.0557
same,cell viability (log2),[4],0.0761
same,cell viability (log2),[13],0.062
same,cell viability (log2),[14],0.0651
same,cell viability (log2),[15],0.0695
same,cell viability (log2),[16],0.05
same,cell viability (log2),[17],0.0685
same,cell viability (log2),[18],0.0664
same,cell viability (log2),"25 µM, library screen: screen2, EWS-FLI1 expression: high (no doxycycline)",0.079
same,cell viability (log2),"25 µM, library screen: screen2, EWS-FLI1 expression: low (doxycycline-induced shRNA knockdown)",0.0718
same,cell viability (log2),[19],0.135
same,cell viability (log2),[20],0.0626
CC(C)CCC[C@@H](C)[C@H]1CC[C@H]2[C@@H]3CC[C@H]4C[C@@H](O)CC[C@]4(C)[C@H]3CC[C@]12C,cell viability (log2),[1],0.0663
same,cell viability (log2),[2],0.113
same,cell viability (log2),[3],0.0848
same,cell viability (log2),[4],0.113
COC(=O)c1c(Cl)c(Cl)c(C(=O)OC)c(Cl)c1Cl,cell viability (log2),[1],0.0653
same,cell viability (log2),[2],0.0707
same,cell viability (log2),[3],0.0863
same,cell viability (log2),[4],0.122
CC1(C)C(=O)C=C[C@@]2(C)C1CC(=O)[C@@]1(C)C3=CC(=O)O[C@@H](c4ccoc4)[C@]3(C)CCC12 (some centres not stated),cell viability (log2),[1],0.0432
same,cell viability (log2),[2],0.0348
same,cell viability (log2),[3],0.201
same,cell viability (log2),[4],0.163
CCOC([O-])=Nc1c[n+](N2CCOCC2)no1,cell viability (log2),[1],0.0951
same,cell viability (log2),[2],0.0303
same,cell viability (log2),[7],0.227
same,cell viability (log2),[8],0.0663
same,cell viability (log2),[3],0.0784
same,cell viability (log2),[4],0.0384
same,cell viability (log2),[13],0.102
same,cell viability (log2),[14],0.116
CC1(C)O[C@H]2[C@H](O)C[C@](O)(C(N)=O)C[C@H]2O1,cell viability (log2),[1],-0.0199
same,cell viability (log2),[2],-0.00566
same,cell viability (log2),[3],0.076
same,cell viability (log2),[4],0.0924
Oc1ccc2c(c1)OC[C@]1(O)Cc3cc(O)c(O)cc3[C@H]21,cell viability (log2),[1],0.113
same,cell viability (log2),[2],0.129
same,cell viability (log2),[3],0.0951
same,cell viability (log2),[4],0.187
NC(C(=O)O)C(O)C(O)C(O)CO (configuration not stated),cell viability (log2),[1],0.0607
same,cell viability (log2),[2],0.059
same,cell viability (log2),[3],0.025
same,cell viability (log2),[4],0.121
COc1ccccc1NC(=O)C1=C(C)NC(=O)NC1c1ccc(Cl)cc1 (configuration not stated),cell viability (log2),[1],0.0563
same,cell viability (log2),[2],0.0447
same,cell viability (log2),[3],0.0428
same,cell viability (log2),[4],0.00886
O=C(CSc1nnc(Cc2ccccc2)o1)c1ccc(Cl)cc1,cell viability (log2),[1],0.0547
same,cell viability (log2),[2],0.0748
same,cell viability (log2),[3],0.133
same,cell viability (log2),[4],-0.101
C[C@H]1CC[C@@H](C(C)(C)O)CC2=C1CC[C@@H]2C,cell viability (log2),[1],-0.0585
same,cell viability (log2),[2],0.0603
same,cell viability (log2),[3],0.0212
same,cell viability (log2),[4],0.083
C[C@@H](Oc1cc(-c2cnn(C3CCNCC3)c2)cnc1N)c1c(Cl)ccc(F)c1Cl,cell viability (log2),[5],0.0466
same,cell viability (log2),[6],0.078
same,cell viability (log2),[9],0.0248
same,cell viability (log2),[10],0.0309
same,cell viability (log2),[11],0.0194
same,cell viability (log2),[12],0.0561
same,cell viability (log2),[15],-0.012
same,cell viability (log2),[16],0.0202
same,cell viability (log2),[17],-0.189 (active)
same,cell viability (log2),[18],0.0761
same,cell viability (log2),[19],-1.08 (active)
same,cell viability (log2),[20],-0.0839
COC(=O)C1=C(C)N=c2sc(=Cc3cccs3)c(=O)n2C1c1ccc(OC)cc1 (configuration not stated),cell viability (log2),[1],0.0442
same,cell viability (log2),[2],0.034
same,cell viability (log2),[3],0.0701
same,cell viability (log2),[4],0.111
CNC(=O)c1cc2c(cn1)[nH]c1ccccc12,cell viability (log2),[7],0.143
same,cell viability (log2),[8],0.0456
same,cell viability (log2),[13],0.152
same,cell viability (log2),[14],0.0711
CNC(=O)c1ccccc1Sc1ccc2c(/C=C/c3ccccn3)n[nH]c2c1,cell viability (log2),[5],-0.00228
same,cell viability (log2),[6],0.0386
same,cell viability (log2),[9],0.0978
same,cell viability (log2),[10],0.044
same,cell viability (log2),[11],0.0712
same,cell viability (log2),[12],0.145
same,cell viability (log2),[15],0.0241
same,cell viability (log2),[16],0.188
same,cell viability (log2),[17],-0.181 (active)
same,cell viability (log2),[18],0.195
same,cell viability (log2),[19],-0.513 (active)
same,cell viability (log2),[20],-0.0147
CC(C)=CCC[C@@H](C)[C@H]1CC[C@@]2(C)C3=C(CC[C@]12C)[C@@]1(C)CC[C@H](O)C(C)(C)[C@@H]1CC3,cell viability (log2),[1],0.101
same,cell viability (log2),[2],-0.00557
same,cell viability (log2),[3],0.158
same,cell viability (log2),[4],0.0178
O=C(O)CCCCCCCn1ccnc1,cell viability (log2),[1],0.124
same,cell viability (log2),[2],0.0433
same,cell viability (log2),[3],0.168
same,cell viability (log2),[4],0.0749
CC1=C(Cl)C(O)=C(Cl)C(=O)C12Oc1cc(O)c(Cl)c(C)c1C2=O (configuration not stated),cell viability (log2),[1],0.065
same,cell viability (log2),[2],0.0174
same,cell viability (log2),[3],0.111
same,cell viability (log2),[4],0.157
CC(=O)OC12CCCC(C)(CCC3C1CC3(C)C)C2 (configuration not stated),cell viability (log2),[1],0.0248
same,cell viability (log2),[2],-0.0723
same,cell viability (log2),[3],0.116
same,cell viability (log2),[4],-0.0213
CC(=O)OC1(C)CCC23CC1C(C)(C)[C@@H]2CC[C@H]3C (some centres not stated),cell viability (log2),[1],0.0148
same,cell viability (log2),[2],0.0289
same,cell viability (log2),[3],0.15
same,cell viability (log2),[4],0.0585
Cc1nc(N)sc1-c1ccnc(Nc2ccc(N3CCOCC3)cc2)n1,cell viability (log2),[5],0.0411
same,cell viability (log2),[6],0.00948
same,cell viability (log2),[9],0.0424
same,cell viability (log2),[10],0.0424
same,cell viability (log2),[11],-0.0206
same,cell viability (log2),[12],0.0867
same,cell viability (log2),[15],-0.219 (active)
same,cell viability (log2),[16],0.0313
same,cell viability (log2),[17],-0.377 (active)
same,cell viability (log2),[18],-0.083
same,cell viability (log2),[19],-0.478 (active)
same,cell viability (log2),[20],-0.719 (active)
COc1cccc(CN2CCN(Cc3cccc([N+](=O)[O-])c3)CC2)c1,cell viability (log2),[1],0.0814
same,cell viability (log2),[2],0.112
